Assay outcomes as filed in PubChem.
TDP1 cell noCPT: qHTS for Inhibitors of human tyrosyl-DNA phosphodiesterase 1 (TDP1): qHTS in cells in absence of CPT | hit rate 15% among 420,000 | Potency, µM (top dose mostly 46.2 µM), usual class: inhibitors | DT40 Tdp1-/- hTDP1 cells, no CPT, ATP luminescence, 48 h; note: nearly all actives have a fitted effect of over 55% in size
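Luminescent ATP content (CellTiter-Glo) served as the growth readout. Knockout chicken DT40 cells expressing human TDP1 were exposed to compounds without camptothecin for a minimum 48 hr at 37 °C.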
DT40 TDP1 CPT: qHTS for Inhibitors of human tyrosyl-DNA phosphodiesterase 1 (TDP1): qHTS in cells in presence of CPT; chicken DT40 Tdp1-/-;hTDP1 cells + 20 nM CPT, ATP luminescence, 48 h; hit rate 12% among 420,000; AID 686979, 2013; Potency, µM (top dose mostly 46.2 µM), most hits filed as inhibitors; note: nearly all actives have a fitted effect of over 55% in size
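Chicken DT40 Tdp1-/- cells complemented with human TDP1, 400 cells/well, exposed to compounds plus 20 nM camptothecin for at least 48 h at 37 C; viability read as ATP content by CellTiter-Glo luminescence.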
IL-1B inflam inh: qHTS for Inhibitors of Inflammasome Signaling: IL-1-beta AlphaLISA Primary Screen. THP-1 LPS/ATP IL-1B secretion, AlphaLISA, 16 h; stronger effect = lower value. activity change, % at 57.5 µM. hit rate 4.7% among 360,000. AID 743279, 2014; in the data active = activity change below about -50%; inconclusive = mostly about -30% to -49%
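THP-1 cells pretreated 1 hr with compounds (up to 57.5 uM final), then stimulated with LPS (250 ng/mL final) plus ATP (1.25 mM final); secreted IL-1B measured by AlphaLISA after 16 hr, decreased signal indicating inhibition.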
DRD3 antagonist: qHTS of D3 Dopamine Receptor Antagonist: qHTS; max response, negative = inhibition, %; D3R cells, DiscoveRx beta-arrestin luminescence, antagonist mode; stronger effect = lower value; hit rate 2.5% among 360,000; in the data active = max response below about -50%; inconclusive = no clear call, values can overlap the other calls
Target sequence (P35462 whole entry, looked up): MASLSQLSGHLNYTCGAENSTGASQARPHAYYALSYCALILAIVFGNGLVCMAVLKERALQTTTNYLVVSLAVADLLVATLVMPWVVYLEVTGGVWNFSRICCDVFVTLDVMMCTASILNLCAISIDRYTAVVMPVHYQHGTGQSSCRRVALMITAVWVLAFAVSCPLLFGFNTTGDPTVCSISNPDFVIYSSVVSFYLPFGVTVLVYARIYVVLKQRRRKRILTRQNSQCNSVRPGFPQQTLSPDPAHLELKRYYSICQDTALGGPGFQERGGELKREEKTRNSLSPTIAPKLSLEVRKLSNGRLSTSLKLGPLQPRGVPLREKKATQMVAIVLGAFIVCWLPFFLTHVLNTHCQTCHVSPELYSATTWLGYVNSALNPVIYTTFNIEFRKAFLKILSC
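Cells expressing the human receptor were seeded at 1500 cells/well, incubated overnight at 37 degrees C in 5% CO2, then exposed to library compounds with dopamine controls for 90 minutes at 37 degrees C before luminescent detection.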
D3 ag: qHTS of D3 Dopamine Receptor Agonist: qHTS; D3R DiscoveRx beta-arrestin cells, luminescence, 90 min; AID 652048, 2013; D(3) dopamine receptor (Homo sapiens), P35462; hit rate 0.58% among 410,000; max activation, %; in the data active = max activation above about 30%
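Agonist mode: compounds and dopamine controls were applied to plated cells for 90 min at 37 degrees C after an overnight attachment at 1500 cells/well. Luminescent read-out followed 30 - 60 minutes at room temperature with DiscoveRx detection reagent.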
ClpP mod: qHTS Assay for Activators of ClpP; hit rate 1.9% among 340,000; Potency, µM (doses to about 57.5 µM); purified B. subtilis ClpP, FRET peptide cleavage, 20 min; ATP-dependent Clp protease proteolytic subunit (Bacillus subtilis (strain 168)), P80244; AID 651965, 2013; active = well fitted falling curve with a large enough effect; inconclusive = small, poorly fitted or top-dose-only effect; inactive = no such curve, though single readings can be large or run the other way; note: the source files actives as falling curves though it sought activators and does not explain the sign; nearly all actives have a fitted effect of over 65% in size
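Buffer: 100 mM Tris/HCl pH8, 100 mM KCl, 0.05% low protease BSA, 2.5% glycerol, 0.01% Tween-20. ClpP 10 microg/mL final; 20 min RT; delta FRET normalized to ADEP and DMSO controls.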
Hits are given with their value; . = inactive; ? = inconclusive; / = not tested or not shown; ! = a repeat was not active; [ ] = dose if it differs, or a comment. The list is not random: actives were taken first. Their share in the collection is about 21%. Unless noted, calls come from the whole dose curve; as a rule, active = well fitted inhibition curve with a large enough effect; inconclusive = small, poorly fitted or top-dose-only effect; inactive = flat fitted curve, though single readings scatter.

SMILES	TDP1 cell noCPT	DT40 TDP1 CPT	IL-1B inflam inh	DRD3 antagonist	D3 ag	ClpP mod
CC(C)c1ccc(OCC(=O)NCc2n[nH]c(=O)c3ccccc23)cc1	?	?	.	.	.	/
COc1cccc(-c2cc(NC=O)c3ncc(-c4cc(OC)c(OC)c(OC)c4)n3c2)c1	0.581µM	0.517µM	.	.	.	.
COc1ccc(CCNC(=O)C(=O)NCC(c2ccc3c(c2)OCO3)N2CCOCC2)cc1 (configuration not stated)	?	?	/	/	.	.
COc1ccccc1-c1csc(C(O)c2ccc(F)cc2)n1 (configuration not stated)	?	?	.	?	.	.
O=C(C[C@@H]1C[C@H]2c3cc(NC(=O)C4CCC4)ccc3O[C@H]2[C@@H](CO)O1)NCc1ccc(-c2ccccc2)cc1	20.6µM	18.4µM	.	?	.	.
O=C(Oc1cccc2ccccc12)c1ccccc1	?	.	.	.	.	.
COc1cccc(Oc2nc(N)ncc2[N+](=O)[O-])c1	.	.	-73	.	.	/
O=C(O)CSCC(=O)N1CCN(c2cc(C(F)(F)F)nc3ccccc23)CC1	.	.	.	.	.	.
CC(C)(C)[C@]1(O)CCN2C[C@H]3c4ccccc4CCc4cccc(c43)[C@@H]2C1	12µM	8.2µM!	.	/	/	.
COc1ccccc1NC(=O)c1cc2c(s1)-c1ccccc1S(=O)(=O)C2	.	.	.	.	.	/
CCNC(=O)CSc1nc2cc(S(=O)(=O)Nc3ccc(OC)cc3)ccc2o1	.	?	.	.	.	.
Cc1ccc(C)c(NC(=S)NC(C)C(c2ccccc2)N2CCN(C)CC2)c1 (configuration not stated)	?	?	-62	.	.	.
c1ccc(Cc2nn3c(COc4ccccc4)nnc3s2)cc1	18µM	?	.	.	.	.
CC(=O)c1c(C)oc2ccc(NS(=O)(=O)c3ccc(F)cc3C)cc12	18µM	23µM	.	.	.	/
COc1cccc(/C=N/NC(=S)Nc2cccc(C(=O)O)c2)c1O	.	?	.	.	.	.
COc1ccc(-c2cn3c(C)c(C(=O)N4CCN(c5ccccc5)CC4)sc3n2)cc1	?	?	.	.	.	.
O=C(c1cc(Cl)cc(Cl)c1)N1CCN(c2cc(C(F)(F)F)nc3ccccc23)CC1	12µM	21µM	.	.	.	?
Cc1ccnc(NC(=S)N2CCN(c3cccc(C(F)(F)F)c3)CC2)c1	?	?	-88	?	.	/
COc1ccc2nc3sc(C(=O)NCCCN4CCc5ccccc5C4)cc3cc2c1	16µM	?	.	-88	.	.
Cc1ccccc1/C=C/c1nc2ccccc2c(=O)[nH]1	?	16µM	.	.	.	/
COc1cc(OC)c(/C=C/c2ccccn2)c(OC)c1	2.8µM	3.2µM	/	/	/	.
CN(C)CCCC(C)(O)C(Cc1ccccc1)c1ccccc1 (configuration not stated)	20.6µM	?	.	-57.6	.	.
COc1cc2cc(OC(C)=O)c3cc4c(cc3c2c(OC)c1OC)OCO4	.	.	.	.	.	.
CCCNC(=O)c1oc2ccc3c(c2c1C)C(=O)CC(C)(C)O3	?	.	?	.	.	28µM
